The source made the active and inactive calls. The calls were made as follows: active = hit-call score of the fitted dose curve at least 0.9, where 1 is the maximum; inactive = score below 0.9.
How the values were obtained:
[1] = read-out: Tissue Factor, F3 (gene 2152); experiment: BSK_CASM3C_TissueFactor: BioMAP Diversity Plus: CASM3C Assay for Tissue Factor Biomarker Activity (AID 2283052); details: primary human coronary artery smooth muscle cells; actives raise or lower the signal;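 also: cell surface tissue factor protein level read by ELISA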
[2] = read-out: Interferon-gamma inducible Protein 10 (IP10), CXCL10 (gene 3627); experiment: BSK_hDFCGF_IP10: BioMAP Diversity Plus: hDFCGF Assay for Interferon-gamma inducible Protein 10 (IP10) Biomarker Activity (AID 2283053); details: primary human foreskin fibroblasts; actives raise or lower the signal
How it was run: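 Primary foreskin fibroblasts, human; 24 h compound exposure; IP-10 by ELISA; bidirectional fit vs DMSO.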

[3] = read-out: Urokinase-type plasminogen activator receptor (uPAR), PLAUR (gene 5329); experiment: BSK_CASM3C_uPAR: BioMAP Diversity Plus: CASM3C Assay for Urokinase-type plasminogen activator receptor (uPAR) Biomarker Activity (AID 2283054); details: primary human coronary artery smooth muscle cells; actives raise or lower the signal;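 also: cell-surface uPAR protein level quantified by ELISA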
[4] = read-out: Vascular cell adhesion molecule 1 (VCAM1), VCAM1 (gene 7412); experiment: BSK_CASM3C_VCAM1: BioMAP Diversity Plus: CASM3C Assay for Vascular cell adhesion molecule 1 (VCAM1) Biomarker Activity (AID 2283055); details: primary human coronary artery smooth muscle cells; actives raise or lower the signal;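 also: VCAM-1 protein level quantified by ELISA on the cells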
[5] = read-out: Collagen III, COL3A1 (gene 1281); experiment: BSK_hDFCGF_CollagenIII: BioMAP Diversity Plus: hDFCGF Assay for Collagen III Biomarker Activity (AID 2283056); details: primary human foreskin fibroblasts; actives raise or lower the signal
How it was run: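 Response relative to DMSO, fitted in both directions, reflects ELISA-measured collagen III in human primary skin fibroblasts 24 h after compound addition.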

[6] = read-out: Epidermal growth factor receptor (EGFR), EGFR (gene 1956); experiment: BSK_hDFCGF_EGFR: BioMAP Diversity Plus: hDFCGF Assay for Epidermal growth factor receptor (EGFR) Biomarker Activity (AID 2283057); details: primary human foreskin fibroblasts; actives raise or lower the signal
How it was run: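 hDFCGF system, primary human foreskin fibroblasts; compound 24 h; EGFR measured by ELISA; DMSO = negative control/baseline; bidirectional fitting.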

[7] = read-out: Interleukin-8 (IL8), CXCL8 (gene 3576); experiment: BSK_hDFCGF_IL8: BioMAP Diversity Plus: hDFCGF Assay for Interleukin-8 (IL8) Biomarker Activity (AID 2283058); details: primary human foreskin fibroblasts; actives raise or lower the signal
How it was run: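 Fibroblast monolayers (human foreskin, hDFCGF) received test chemical for 24 h before ELISA detection of IL-8; either increases or decreases relative to DMSO count as activity.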

[8] = BSK_hDFCGF_Proliferation: Cell Proliferation Assessment in the BioMAP Diversity Plus: hDFCGF Assay (AID 2283059); details: primary human foreskin fibroblasts;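 also: curves fitted for both rise and fall of signal versus DMSO baseline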
How it was run: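 This proliferation readout used SRB total-protein staining of human foreskin fibroblasts […], normalized to DMSO with bidirectional curve fitting.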

[9] = read-out: Macrophage colony-stimulating factor (MCSF), CSF1 (gene 1435); experiment: BSK_hDFCGF_MCSF: BioMAP Diversity Plus: hDFCGF Assay for Macrophage colony-stimulating factor (MCSF) Biomarker Activity (AID 2283060); details: primary human foreskin fibroblasts; actives raise or lower the signal
How it was run: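 fibroblasts (human foreskin, primary), 24 h post-dose; M-CSF by ELISA; bidirectional fit, DMSO = baseline.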

[10] = BSK_hDFCGF_SRB: Viability Assessment in the BioMAP Diversity Plus: hDFCGF Assay (AID 2283061); details: primary human foreskin fibroblasts;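 also: cells exposed to compound for 24 h before the read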
How it was run: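 SRB-based viability read on primary human skin fibroblasts at 24 h: TCA fixation, 0.1% dye, 560 nm. Gain or loss of signal is fitted against the DMSO negative control.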

[11] = read-out: TIMP metallopeptidase inhibitor 1 (TIMP1), TIMP1 (gene 7076); experiment: BSK_hDFCGF_TIMP1: BioMAP Diversity Plus: hDFCGF Assay for TIMP metallopeptidase inhibitor 1 (TIMP1) Biomarker Activity (AID 2283062); details: primary human foreskin fibroblasts; actives raise or lower the signal
How it was run: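 Bidirectional curve fitting against DMSO baseline yielded this endpoint, based on ELISA detection of TIMP-1 in primary human foreskin fibroblasts exposed to compound for 24 h.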

[12] = read-out: Monokine induced gamma interferon (MIG), CXCL9 (gene 4283); experiment: BSK_hDFCGF_MIG: BioMAP Diversity Plus: hDFCGF Assay for Monokine induced gamma interferon (MIG) Biomarker Activity (AID 2283063); details: primary human foreskin fibroblasts; actives raise or lower the signal
How it was run: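 Endpoint derived by bidirectional fitting relative to DMSO; MIG quantified via ELISA in primary human foreskin fibroblasts harvested 24 h after dosing.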

[13] = read-out: Matrix Metallopeptidase 1 (MMP1), MMP1 (gene 4312); experiment: BSK_hDFCGF_MMP1: BioMAP Diversity Plus: hDFCGF Assay for Matrix Metallopeptidase 1 (MMP1) Biomarker Activity (AID 2283064); details: primary human foreskin fibroblasts; actives raise or lower the signal
How it was run: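 Primary human foreskin fibroblasts in the hDFCGF system were dosed with test chemical, and MMP1 was measured by ELISA 24 h later. Values come from bidirectional curve fitting against the DMSO baseline.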

[14] = read-out: Vascular cell adhesion molecule 1 (VCAM1), VCAM1 (gene 7412); experiment: BSK_hDFCGF_VCAM1: BioMAP Diversity Plus: hDFCGF Assay for Vascular cell adhesion molecule 1 (VCAM1) Biomarker Activity (AID 2283065); details: primary human foreskin fibroblasts; actives raise or lower the signal
How it was run: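 Measured after 24 h chemical treatment of primary human skin fibroblasts, VCAM-1 was detected by ELISA and concentration-response analysed in both directions versus DMSO vehicle.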

[15] = read-out: Plasminogen activator inhibitor-1 (PAI1), SERPINE1 (gene 5054); experiment: BSK_hDFCGF_PAI1: BioMAP Diversity Plus: hDFCGF Assay for Plasminogen activator inhibitor-1 (PAI1) Biomarker Activity (AID 2283066); details: primary human foreskin fibroblasts; actives raise or lower the signal
How it was run: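 Primary dermal fibroblasts (human foreskin), hDFCGF system; compound 24 h; PAI-1 by ELISA; bidirectional fit vs DMSO control.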

[16] = read-out: Intercellular Adhesion Molecule 1 (ICAM1), ICAM1 (gene 3383); experiment: BSK_KF3CT_ICAM1: BioMAP Diversity Plus: KF3CT Assay for Intercellular Adhesion Molecule 1 (ICAM1) Biomarker Activity (AID 2283067); details: primary human keratinocytes with fibroblasts; actives raise or lower the signal
How it was run: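 Bidirectional curve fitting against a DMSO baseline was applied to ICAM-1 ELISA signal from primary human skin co-cultures harvested 24 h after treatment, with SRB staining of parallel wells for overt cytotoxicity.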

[17] = read-out: Interferon-gamma inducible Protein 10 (IP10), CXCL10 (gene 3627); experiment: BSK_KF3CT_IP10: BioMAP Diversity Plus: KF3CT Assay for Interferon-gamma inducible Protein 10 (IP10) Biomarker Activity (AID 2283068); details: primary human keratinocytes with fibroblasts; actives raise or lower the signal
How it was run: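 Signal is secreted/surface IP-10 by ELISA in a human primary skin co-culture of keratinocytes and foreskin fibroblasts, taken 24 h post-dosing; DMSO served as negative control.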

[18] = BSK_KF3CT_SRB: Viability Assessment in the BioMAP Diversity Plus: KF3CT Assay (AID 2283069); details: primary human keratinocytes with fibroblasts;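 also: total protein by sulforhodamine B staining as a cytotoxicity measure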
How it was run: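 Human primary keratinocyte plus foreskin fibroblast co-culture exposed to chemicals for 24 h. Total protein measured by 0.1% sulforhodamine B staining after 10% TCA fixation, read at 560 nm; bidirectional fitting versus DMSO baseline.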

[19] = read-out: Interleukin-1 alpha (IL1a), IL1A (gene 3552); experiment: BSK_KF3CT_IL1a: BioMAP Diversity Plus: KF3CT Assay for Interleukin-1 alpha (IL1a) Biomarker Activity (AID 2283070); details: primary human keratinocytes with fibroblasts; actives raise or lower the signal
How it was run: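 Human keratinocyte plus foreskin fibroblast primary co-culture, sampled 24 h after chemical dosing. IL-1a measured by ELISA; responses fitted bidirectionally against DMSO baseline (negative control), so gain or loss of signal both count.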

[20] = read-out: TIMP metallopeptidase inhibitor 2 (TIMP2), TIMP2 (gene 7077); experiment: BSK_KF3CT_TIMP2: BioMAP Diversity Plus: KF3CT Assay for TIMP metallopeptidase inhibitor 2 (TIMP2) Biomarker Activity (AID 2283071); details: primary human keratinocytes with fibroblasts; actives raise or lower the signal
How it was run: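 Cells: human keratinocytes co-cultured with foreskin fibroblasts. Treat with chemical, 24 h. Measure TIMP-2 by ELISA; fit curves bidirectionally vs DMSO baseline.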

Measured: AC50

C#C[C@]1(O)CC[C@H]2[C@@H]3CCC4=CC(=O)CC[C@@H]4[C@H]3CC[C@@]21C
inactive: [1] | [2] | [3] | [4] | [5] | [6] | [7] | [8] | [9] | [10] | [11] | [12] | [13] | [14] | [15] | [16] | [17] | [18] | [19] | [20]

CC#C[C@]1(O)CC[C@H]2[C@@H]3CCC4=CC(=O)CCC4=C3[C@@H](c3ccc(N(C)C)cc3)C[C@@]21C
inactive: [1] | [2] | [4] | [6] | [7] | [9] | [11] | [12] | [14] | [17] | [18] | [19] | [20]
active: [3] 30.6 µM | [5] 12.9 µM | [8] 26.6 µM | [10] 20 µM | [13] 26.1 µM | [15] 11.2 µM | [16] 20 µM

O=[N+]([O-])c1ccc(O)cc1
inactive: [1] | [2] | [3] | [4] | [5] | [6] | [7] | [8] | [9] | [10] | [11] | [12] | [13] | [14] | [15] | [16] | [17] | [18] | [19] | [20]

CCc1ccc(CCOc2ccc(CC3SC(=O)NC3=O)cc2)nc1 (stereo not given)
inactive: [1] | [2] | [3] | [4] | [5] | [6] | [7] | [8] | [9] | [10] | [11] | [12] | [13] | [14] | [15] | [16] | [17] | [18] | [19] | [20]

COC(=O)CCCCC(=O)OC
inactive: [1] | [2] | [3] | [4] | [5] | [6] | [7] | [8] | [9] | [10] | [11] | [12] | [13] | [14] | [15] | [16] | [17] | [18] | [19] | [20]
